Bioassay records as filed in PubChem.
Apoferritin bind: binds horse apoferritin like a general anesthetic | Potency, µM (top dose mostly 77.5 µM), inactives show at the highest dose activity change, negative = displacement, hits mostly inhibitors | P02791 | apoferritin/1-aminoanthracene competitive binding, fluorescence | AID 485281 | 0.074% of 350,000 active; further: on the % scale 0 is the no-effect control and ±100 the full control effect; nearly all actives have a fitted effect of over 20% in size
Target sequence (P02791 2-175 limits assumed): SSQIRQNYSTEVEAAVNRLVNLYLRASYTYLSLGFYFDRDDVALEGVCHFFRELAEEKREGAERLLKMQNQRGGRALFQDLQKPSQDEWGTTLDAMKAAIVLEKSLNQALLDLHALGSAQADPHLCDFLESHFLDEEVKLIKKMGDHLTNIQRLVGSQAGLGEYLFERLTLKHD
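Concentration-response curves derived by four-parameter Hill fitting of normalized fluorescence, where compounds displaced 1-AMA from 10 uM horse apoferritin following a brief 10 min room-temperature incubation; propofol titration acted as positive control.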
RGS4 inh: blocks human RGS4-accelerated GTP hydrolysis; P49798; Transcreener GDP fluorescence polarization, RGS4-accelerated GTP hydrolysis; Potency, µM (titrated, usually from 114 µM), for the others: at the top dose activity change, negative = inhibition, hits mostly inhibitors; 0.039% of 390,000 active; further: on the % scale 0 is the no-effect control and ±100 the full control effect; nearly all actives have a fitted effect of over 75% in size
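MLSMR compounds (23 nl, pin-transferred) preincubated 10 min at room temperature with a 500nM (2x) first reagent, then RGS4 at 900nM (2x) plus Transcreener GDP mix added; fluorescence polarization (620/688 nm) read before and after 90 min at 30 °C.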
B2AR arrestin: beta2AR (human) beta-arrestin recruitment activity; 0.02% of 330,000 active; AID 492947; P07550; beta-arrestin recruitment to beta2AR, cell-based reporter; Potency, µM (highest dose often 46.1 µM), without a hit: at the top dose activation, actives largely listed as activators;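 further: 0% = DMSO controls and full agonism = EC100 isoproterenol or metaproterenol; nearly all actives have a fitted effect of over 65% in size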
Target sequence (P07550 whole entry, looked up): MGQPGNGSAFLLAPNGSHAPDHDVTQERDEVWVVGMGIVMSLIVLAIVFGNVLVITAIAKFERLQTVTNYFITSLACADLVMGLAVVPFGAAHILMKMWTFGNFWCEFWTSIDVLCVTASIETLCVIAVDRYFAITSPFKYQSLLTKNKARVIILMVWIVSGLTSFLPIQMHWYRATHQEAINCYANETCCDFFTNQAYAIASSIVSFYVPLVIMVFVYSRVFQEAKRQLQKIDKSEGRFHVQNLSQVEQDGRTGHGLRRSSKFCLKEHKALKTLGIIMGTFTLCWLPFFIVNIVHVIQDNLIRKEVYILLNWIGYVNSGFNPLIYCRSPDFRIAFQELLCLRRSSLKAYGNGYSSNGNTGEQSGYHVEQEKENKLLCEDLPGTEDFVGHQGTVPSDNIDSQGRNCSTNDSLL
MmCpn inh: M. maripaludis TRiC chaperonin inhibition; AID 504842; Potency, µM (top dose mostly 76.9 µM), without a hit: at the highest dose activity, negative = inhibition, actives largely listed as inhibitors; purified Mm-Cpn ATPase, ADP Transcreener TR-FRET; 0.031% of 330,000 active; further: on the % scale 0 is the no-effect control and ±100 the full control effect; nearly all actives have a fitted effect of over 80% in size
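25 nM Mm-CPN + cpd, 10 min 37°C; + 10 uM ATP, 30 min 37°C; buffer 30 mM Tris pH 7.4, 100 mM KCl, 5 mM MgCl2, 1 mM DTT; Transcreener ADP HTRF detection 30 min RT.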
Pin1 inhibitor: blocks the human prolyl isomerase Pin1; Pin1 FP peptide displacement, HiFluor488, 10 min; Potency, µM (top dose mostly 115 µM), inactives show at the highest dose activity, negative = inhibition, usual class: inhibitors; 0.009% of 390,000 active; active means well fitted inhibition curve with a large enough effect in the polarisation, with a control signal flat, not every such curve was filed as active; inconclusive means small, poorly fitted or top-dose-only effect, or effect the other way, or a change in a side signal; inactive means no such curve, though single readings can be large or run the other way; the % refers to the polarisation; further: on the % scale 0 is the no-effect control and ±100 the full control effect
GRP78 ERSR act: induces the endoplasmic reticulum stress response in human glioma cells; AID 602332; Potency, µM, for inactives: at the highest dose activation, actives largely listed as activators; U87-MG GRP78 promoter luciferase reporter, 16 h; 0.02% of 420,000 active; further: series mostly up to about 76 µM; % of control where 0% means no effect; nearly all actives have a fitted effect of over 35% in size
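ERSR induction read as luciferase luminescence (Bright-Glo, 10 min at room temperature) in stably transfected human U87-MG glioma cells exposed to compounds for 16 h, using GRP78 as sensor.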
* marks the source's active call; other numbers are inactive results; ? = inconclusive; . = no result shown; ! = repeats disagree; [ ] = remark or other dose. Most compounds without a hit are left out; they make up all but 0.17% or so of the library. Unless noted, the call rests on the fitted dose curve; in most records, active means well fitted curve in the direction sought with a large enough effect; inconclusive means small, poorly fitted or top-dose-only effect, or another doubt; inactive means no such curve, though single readings can be large; an effect the other way counts as inactive or inconclusive. Potency means the concentration at half of the fitted maximal effect.

SMILES	Apoferritin bind	RGS4 inh	B2AR arrestin	MmCpn inh	Pin1 inhibitor	GRP78 ERSR act
Cc1cc(OC(C)C)c2c(-c3ccccc3)cc(=O)oc2c1	18µM*	-39%	0%	1%	1%	-4%
O=C(CNC(=O)c1ccc2cc[nH]c2c1)OC(C(=O)Nc1cc(C(F)(F)F)ccc1Cl)c1ccccc1 (stereo not drawn)	.	.	.	.	10%	.
Clc1ccc(-c2nc3sccn3c2/C=N/OCc2ccc(Cl)c(Cl)c2)cc1	98%	3µM*	.	.	.	3%
COC(=O)c1sccc1NC(=S)N1CCCCC1	40µM*	4%	0%	-2%	5%	-3%
COc1cc2sc(-c3ccc(S(C)(=O)=O)cc3)c(C(=O)NCCCCO)c2cc1OC	.	23%	0%	-5%	-3%	-4%
COc1ccc(Nc2sc(C(=O)c3ccc(Cl)cc3)c(N)c2C(=O)Nc2ccccc2OC)cc1	?	-36%	0%	0%	1%	?
COc1ccccc1Nc1ccc2c(O)cc(S(=O)(=O)O)cc2c1	.	?	.	.	21µM*	-1%
CC[n+]1c(/C=C/C=C/N(C(C)=O)c2ccccc2)sc2ccccc21	?	?	0%	1%	?	-3%
Cc1ccc(NC(=O)COC(=O)c2ccc(NC(=O)CC#N)cc2)cc1S(=O)(=O)N1CCOCC1	.	12%	0%	32µM*	69%	-3%
COc1ccc(C2Nc3ccccc3C(=O)N2Cc2ccco2)cc1COc1ccccc1 (stereo not drawn)	.	.	.	.	21%	.
CCCOc1ccc(CN2C(=O)C(=O)c3cccc(C)c32)cc1	32µM*	?	.	.	-11%	?
CCCCCC1CCC(c2n[nH]c(=S)n2C)CC1 (stereo not drawn)	-16%	-20%	4µM*	1%	-1%	-6%
O=C(O)CCCNc1cc(N2CCN(C(=O)c3ccco3)CC2)c2noc3c2c1C(=O)c1ccccc1-3	-6%	?	0%	35µM*	?	3%
COc1cccc(C2c3c(ncn(-c4ccc(C#N)cc4)c3=N)Oc3ccc4ccccc4c32)c1 (stereo not drawn)	.	.	.	.	38%	.
CCOC(=O)C1CCN(C(=O)Cn2ncc3c4ccccc4n(Cc4ccc(F)cc4)c3c2=O)CC1	5%	7%	.	.	25%	40µM*
CCOC(=O)N1CCc2c(sc3ncn(Cc4ccc(F)cc4)c(=O)c23)C1	-5%	-18%	0%	-1%	-4%	-5%
C=CC(=O)c1ccc(CCCCCC)cc1	-8%	2.7µM*	.	.	.	-4%
CC(=O)Nc1ccc(Oc2ccc([N+](=O)[O-])cc2Cl)cc1	16µM*	-37%	0%	-1%	-9%	-1%
COc1ccc(C(=S)NCS(=O)(=O)c2ccc(C)cc2)cc1	?	-49%	0%	-1%	6%	-3%
COc1cc(OC)cc(C(=O)Nc2ccc(S(=O)(=O)Nc3cnc4ccccc4n3)cc2)c1	.	-3%	.	.	3%	-4%
COC(=O)c1ccc(/C=N/OCC(=O)NC2CCCC(C)C2C)cc1 (stereo not drawn)	11µM*	-34%	0%	0%	-1%	-6%
Cc1ccc(NC(=O)c2ccc3c(c2)CCC(=O)N3)cc1C	.	.	.	.	0%	.
O=C(Nc1cccc(-c2nn3c(=O)cc(N4CCNCC4)nc3s2)c1)C1CCNCC1	.	.	.	.	-6%	.
[2H]c1c([2H])c([2H])c2c([nH]c(=S)n2C2CCN(CCCC(=O)c3ccc(F)cc3)CC2)c1[2H]	.	.	.	.	.	-4%
Cc1cc(C(C)(C)CC(C)(C)C)ccc1OCCOCC[N+](C)(C)Cc1ccccc1	32µM*	-29%	0%	-2%	13%	-8%
SMILES	Apoferritin bind	RGS4 inh	B2AR arrestin	MmCpn inh	Pin1 inhibitor	GRP78 ERSR act
O=c1c2ccccc2c(-c2n[nH]c(=S)o2)nn1Cc1ccccc1	-17%	-48%[56.9 µM]	0%	?	-10%	3%
NC(=O)C1=CN(C2OC(COP(=O)(O)OP(=O)(O)OC[C@H]3O[C@@H](n4cnc5c(N)ncnc54)[C@H](OP(=O)(O)O)[C@@H]3O)C(O)C2O)C=CC1 (stereo partly drawn)	.	13µM*	.	.	.	1%
CC(NC(=O)C1CCN(C(=O)N2CCOc3ccccc32)CC1)c1ccccc1 (stereo not drawn)	16µM*	1%	.	.	-4%	-3%
CC1=NN(C(N)=S)C(=O)C1N=Nc1ccccc1O (stereo not drawn)	-9%	0%	0%	-1%	3%	10%
O=C(c1ccccc1O)N(Cc1ccccc1)Cc1cccs1	.	.	.	.	-6%	.
Cc1ccc(S(=O)(=O)CNC(=S)c2cccc(C)c2)cc1	28µM*	-11%	2%	1%	0%	-7%
CN(CC(=O)O/N=C(\N)c1ccc([N+](=O)[O-])cc1)S(=O)(=O)c1ccccc1	-23%	-22%	-1%	2%	2%	6%
Cc1cc(N)c2ccccc2[n+]1CCCCCCCCCC[n+]1c(C)cc(N)c2ccccc21	0%	24µM*	.	.	.	-6%
COc1cc(/C=C/[N+](=O)[O-])ccc1OCc1cccc(C(=O)O)c1	-11%	?	-1%	15%	28µM*	-14%
Cc1cc(C[n+]2ccsc2N)c2ncccc2c1	-11%	-12%	0%	40µM*	5%	-4%
COc1cc(OC)cc(C(=O)Oc2c(CN3CCOCC3)cc(Cl)c3cccnc23)c1	-18%	-10%	4µM*	-1%	1%	-2%
CCN(CC)C(=S)SCC(=O)c1ccccc1	?	-35%	0%	1%	-1%	9%
O=C(CNC(=O)c1ccc(Cl)cc1)OCC(=O)c1ccccc1	?	-18%	-1%	1%	2%	1%
O=c1c2ccccc2nc2sc(Nc3ccc(Sc4ccccc4)cc3)nn12	.	.	.	.	35%	.
O=C(NC1CCc2ccccc21)c1cc(COc2cncc(Cl)c2)on1 (stereo not drawn)	45µM*	16%	-1%	-4%	-10%	-2%
CCc1ccc(S(=O)(=O)/N=C2/C=C(Sc3ncn[nH]3)C(=O)c3ccccc32)cc1	-2%	-137%	-1%	-1%	43µM*	-14%
CC1(C)CC(=O)c2c(noc2-c2ccccc2)C1	10µM*	47%	-1%	-2%	-4%	6%
N#C/C(=C\c1ccc(-c2cc(Cl)ccc2Cl)o1)C(=O)Nc1cccc2ncccc12	.	3µM*	.	.	.	-13%
Cc1c(NC(=O)/C(C#N)=C/c2ccc(-c3cc(Cl)ccc3Cl)o2)c(=O)n(-c2ccccc2)n1C	-3%	?	-2%	2%	-2%	-2%
CCN(CC)c1ccc(/C=C/c2cc(-c3ccccc3)c3ccccc3n2)cc1	10%	?	0%	35µM*	?	-7%
COc1ccc(C2CC(c3ccccc3)=NN2C(=S)Nc2ccccc2)cc1 (stereo not drawn)	-10%	7%	-1%	50µM*	5%	-3%
O=C(CSc1ccccc1Cl)c1ccco1	25µM*	-15%	0%	-2%	-3%	1%
COc1ccc(NC2=Nc3ccccc3N[C@@]23C[C@H]2CCCC(=O)N4CC[C@@H](C3)[C@@H]24)cc1	.	-11%	.	.	-8%	3%
O=c1c2ccccc2nc2sc(NCc3ccc(Oc4ccccc4)cc3)nn12	.	.	.	.	6%	.
